Results: PubChem BioAssay (NCATS)
Records with an inconclusive call do not appear. Activity calls are given as the source filed them. The call rests on the fitted dose curve; in most records, active means well fitted curve in the direction sought with a large enough effect; inconclusive means small, poorly fitted or top-dose-only effect, or another doubt; inactive means no such curve, though single readings can be large; an effect the other way counts as inactive or inconclusive.

Columns and labels:
[1] = Cell Viability - LYMP2-008 (AID 980); further: nearly all actives have a fitted effect of over 60% in size
Summary of the method: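 Cytotoxicity determined from ATP-dependent luciferase luminescence (CellTiter-Glo) following 24 h compound exposure of human lymphoblastoid LYMP2-008 cells at 37 C. Concentration-response data fitted to the Hill equation to give AC50.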

[2] = Cell Viability - LYMP2-012 (AID 982);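 further: cellular ATP by luciferase luminescence where a drop means cytotoxicity; cells exposed to compound for one day before reading; nearly all actives have a fitted effect of over 55% in size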
[3] = Cell Viability - LYMP2-014 (AID 983); further: series mostly up to about 92 µM; nearly all actives have a fitted effect of over 50% in size
Summary of the method: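 Intracellular ATP loss, read by luciferase luminescence, measures acute cytotoxicity after 24 h compound exposure of lymphoblastoid LYMP2-014 cells (2500/well, 37 C). Concentration-response data fitted to the Hill equation for AC50.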

[4] = Cell Viability - LYMP2-016 (AID 984); further: nearly all actives have a fitted effect of over 55% in size
Summary of the method: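 Concentration-dependent ATP depletion measured in LYMP2-016 lymphoblastoid cells, 24 h, 37 C; luciferase-based luminescent detection; Hill-equation AC50.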

[5] = Cell Viability - LYMP2-018 (AID 985); further: nearly all actives have a fitted effect of over 50% in size
Summary of the method: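 Viability read as CellTiter-Glo luminescence (cellular ATP) after 24 hr compound exposure at 37 C of 2500 LYMP2-018 lymphoblastoid cells/well, pre-plated 5 hr. Hill-equation modelling gave AC50.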

[6] = Cell Viability - LYMP2-020 (AID 986); further: series mostly up to about 92 µM; nearly all actives have a fitted effect of over 55% in size
Summary of the method: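 Cytotoxicity in qHTS format: luminescent ATP readout from CellTiter-Glo after 24 h compound exposure at 37 C in complete medium. LYMP2-020 lymphoblastoid cells were seeded at 2500/well; concentration-response data fitted to the Hill equation for AC50.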

[7] = Cell Viability - LYMP2-022 (AID 987); further: nearly all actives have a fitted effect of over 55% in size
Summary of the method: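 Cytotoxicity read as decreased cellular ATP (CellTiter-Glo luminescence, 30 min room temperature) after 24 hours compound exposure of 2500 lymphoblastoid LYMP2-022 cells/well at 37 C. Concentration-response data fitted with standard Hill equation for AC50.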

[8] = Cell Viability - LYMP2-024 (AID 988); further: nearly all actives have a fitted effect of over 60% in size
Summary of the method: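 Cytotoxicity was taken as a decrease in ATP (CellTiter-Glo luminescence) after 24 hr compound exposure at 37 C of LYMP2-024 lymphoblastoid cells, 2500 cells/well. Concentration-response data were fitted to the Hill equation to give AC50.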

[9] = biological target: Alpha-galactosidase A (Homo sapiens) (UniProt P06280); test: Counterscreen for Glucocerebrosidase Inhibitors: qHTS Assay for Human alpha-Galactosidase at pH 4.5 (AID 992)
Chain of Alpha-galactosidase A (Homo sapiens) (P06280 whole entry, looked up): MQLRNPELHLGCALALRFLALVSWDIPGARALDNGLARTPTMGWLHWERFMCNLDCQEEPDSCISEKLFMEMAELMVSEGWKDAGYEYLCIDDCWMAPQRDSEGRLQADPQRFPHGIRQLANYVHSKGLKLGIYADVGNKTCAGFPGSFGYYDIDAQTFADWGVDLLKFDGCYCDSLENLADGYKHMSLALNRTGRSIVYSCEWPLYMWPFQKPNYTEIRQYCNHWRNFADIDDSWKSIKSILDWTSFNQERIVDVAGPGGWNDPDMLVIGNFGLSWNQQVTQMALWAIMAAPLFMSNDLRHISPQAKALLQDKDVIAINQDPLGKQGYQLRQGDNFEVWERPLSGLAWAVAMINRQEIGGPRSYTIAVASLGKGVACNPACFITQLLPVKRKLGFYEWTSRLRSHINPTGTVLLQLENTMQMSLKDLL
Summary of the method: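 Fluorogenic 1536-well qHTS at pH 4.5 (citrate, Tween-20): 2 nM enzyme, 80 uM 4-MU-alpha-galactoside, 20 min room temperature, NaOH/glycine stop. Titration 0.7 nM to 77 uM, data normalized to no-enzyme and full-activity controls, Hill-fitted AC50.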

[10] = biological target: alpha-glucosidase (Oryza sativa, rice) (UniProt Q653V4); test: Counterscreen for Glucocerebrosidase Inhibitors: qHTS Assay for Rice alpha-Glucosidase at pH 5.0 (AID 997)
Summary of the method: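 Endpoint fluorogenic assay at pH 5.0: compounds (0.7 nM to 77 uM) titrated against 4 nM rice enzyme and 400 uM 4-MU-alpha-glucoside for 20 min at room temperature; NaOH/glycine stop, read ex 365/em 440 nm, Hill-fitted AC50.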

Measured: outcome

Nc1c2c(nc3ccccc13)CCCC2
inactive: all assays above

CNCCCC12CCC(c3ccccc31)c1ccccc12
inactive: [9] | [10]

Cc1cn([C@H]2C=C[C@@H](CO)O2)c(=O)[nH]c1=O
inactive: all assays above

NCCS(=O)(=O)O
inactive: all assays above

Cn1c(=O)c2c(ncn2C)n(C)c1=O
inactive: all assays above

Clc1ccc2c(c1)C(N1CCNCC1)=Nc1ccccc1O2
inactive: [9] | [10]

COC(=O)Nc1nc2ccc(C(=O)c3cccs3)cc2[nH]1
inactive: [9] | [10]

NC12CC3CC(CC(C3)C1)C2
inactive: [9] | [10]

CCc1cccc2c3c([nH]c12)C(CC)(CC(=O)O)OCC3 (stereo unspecified)
inactive: [9] | [10]

Clc1ccc(C(c2ccccc2Cl)C(Cl)Cl)cc1 (stereo unspecified)
inactive: all assays above

COc1ccc2c(c1)c(CC(=O)O)c(C)n2C(=O)c1ccc(Cl)cc1
inactive: all assays above

CN(C)c1nc(N(C)C)nc(N(C)C)n1
inactive: [9] | [10]

O=c1c(O)c(-c2ccc(O)c(O)c2)oc2cc(O)cc(O)c12
inactive: [9] | [10]

NC(=O)NO
inactive: [9] | [10]

Cn1c(=O)c2[nH]cnc2n(C)c1=O
inactive: all assays above

CC[N+](CC)(CC)CCOc1cccc(OCC[N+](CC)(CC)CC)c1OCC[N+](CC)(CC)CC
inactive: [9] | [10]

Cc1cn([C@H]2C[C@H](N=[N+]=[N-])[C@@H](CO)O2)c(=O)[nH]c1=O
not listed: [9] | [10]
inactive: all other assays above

Nc1ccn([C@H]2CC[C@@H](CO)O2)c(=O)n1
inactive: all assays above

NS(=O)(=O)c1cc2c(cc1Cl)NCNS2(=O)=O
inactive: all assays above

Cc1ccccc1N1C(=O)c2cc(S(N)(=O)=O)c(Cl)cc2NC1C (stereo unspecified)
inactive: [9] | [10]

NCCCCCC(=O)O
inactive: [9] | [10]

NC(=O)OCC(COC(N)=O)c1ccccc1
inactive: [9] | [10]

CCC1(c2ccccc2)C(=O)NCNC1=O
inactive: all assays above

CC(C)C(=O)Nc1ccc([N+](=O)[O-])c(C(F)(F)F)c1
inactive: all assays above

CCOC(=O)Nc1ccc(NCc2ccc(F)cc2)nc1N
inactive: [9] | [10]

COc1ccc2[nH]cc(CCNC(C)=O)c2c1
inactive: all assays above

CC(C)NCC(O)c1ccc(O)c(O)c1 (stereo unspecified)
not listed: [9] | [10]
inactive: all other assays above

O=c1c(-c2ccc(O)cc2)coc2cc(O)cc(O)c12
inactive: all assays above

COc1ccc(C2CNC(=O)C2)cc1OC1CCCC1 (stereo unspecified)
inactive: [9] | [10]

Cc1ccc(-c2cc(C(F)(F)F)nn2-c2ccc(S(N)(=O)=O)cc2)cc1
not listed: [9] | [10]
inactive: all other assays above

Cc1cc(C(C)(C)C)cc(C)c1CC1=NCCN1
inactive: [9] | [10]

CN(Cc1cnc2nc(N)nc(N)c2n1)c1ccc(C(=O)N[C@@H](CCC(=O)O)C(=O)O)cc1
inactive: [9] | [10]
